# Data from the supplement of paper PMC10849652.
# Of roughly 7,900 targets only a part is listed; those with a hit were picked by preference. About 0.6% of all pairs of compound and target were hits. Values without a mark were called inactive.
# What was measured:
# Assay in all cases: log2 fold change, soluble protein after heating vs DMSO (PISA); higher = thermal stabilisation; K562 cells, 10 uM, 30 min; active = over 0.2 and 3.5 SD of the protein, either way, in both replicates (recomputed)
# saracatinib = compound: CN1CCN(CCOc2cc(OC3CCOCC3)c3c(Nc4c(Cl)ccc5c4OCO5)ncnc3c2)CC1 [saracatinib]
# Summary of the method: (§1)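 K562 cells at 2×10^6 cells/mL were treated for 30 min with 10 μM compound, and aliquots were heated for 3 min over 48°C-58°C before pooling. Extraction used PBS with 0.5% NP-40 at 4°C, and soluble protein was the supernatant after 21,000xg for 90 min, measured by TMTpro 16plex LC-MS/MS with channel sums equalised. Thermal stability values, relative to control samples and from duplicates, are log2 fold changes.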
# sotrastaurin = compound: CN1CCN(c2nc(C3=C(c4c[nH]c5ccccc45)C(=O)NC3=O)c3ccccc3n2)CC1 [sotrastaurin]
# Summary of the method: as §1
# alvocidib = compound: CN1CC[C@H](c2c(O)cc(O)c3c(=O)cc(-c4ccccc4Cl)oc23)[C@H](O)C1 [alvocidib]
# Summary of the method: as §1
# Tubastatin A = compound: CN1CCc2c(c3ccccc3n2Cc2ccc(C(=O)NO)cc2)C1 [Tubastatin A]
# Summary of the method: as §1
# [1] = compound: CNC(=O)C1=CC=CC=C1NC2=NC(=NC=C2Cl)NC3=C(C=C(C=C3)N4CCOCC4)OC
# Summary of the method: as §1
# defactinib = compound: CNC(=O)c1ccc(Nc2ncc(C(F)(F)F)c(NCc3nccnc3N(C)S(C)(=O)=O)n2)cc1 [defactinib]
# Summary of the method: as §1
# rucaparib = compound: CNCc1ccc(-c2[nH]c3cc(F)cc4c3c2CCNC4=O)cc1 [rucaparib]
# Summary of the method: as §1
# [2] = compound: CNc1nc(-c2ccc3c(N)n[nH]c3c2)cc(N2C[C@@H](C(=O)NC3CCCCC3)CC[C@H]2C)n1
# Summary of the method: as §1
# encorafenib = compound: COC(=O)N[C@@H](C)CNc1nccc(-c2cn(C(C)C)nc2-c2cc(Cl)cc(NS(C)(=O)=O)c2F)n1 [encorafenib]
# Summary of the method: as §1
# [3] = compound: COC(=O)[C@H](CCSC)NC(=O)C1=C(C=C(C=C1)NC[C@H](CS)N)C2=CC=CC=C2
# Summary of the method: as §1
# [4] = compound: COC1=CC=C(C=C1)CN2C=CC3=C2C=C(C=C3)C(=O)NO
# Summary of the method: as §1
# filanesib = compound: CON(C)C(=O)N1N=C(c2cc(F)ccc2F)S[C@@]1(CCCN)c1ccccc1 [filanesib]
# Summary of the method: as §1
# zotarolimus = compound: CO[C@H]1C[C@@H]2CC[C@@H](C)[C@@](O)(O2)C(=O)C(=O)N2CCCC[C@H]2C(=O)O[C@H]([C@H](C)C[C@@H]2CC[C@H](n3cnnn3)[C@H](OC)C2)CC(=O)[C@H](C)/C=C(\C)[C@@H](O)[C@@H](OC)C(=O)[C@H](C)C[C@H](C)/C=C/C=C/C=C/1C [zotarolimus]
# Summary of the method: as §1
# idasanutlin = compound: COc1cc(C(=O)O)ccc1NC(=O)[C@@H]1N[C@@H](CC(C)(C)C)[C@](C#N)(c2ccc(Cl)cc2F)[C@H]1c1cccc(Cl)c1F [idasanutlin]
# Summary of the method: as §1
# alisertib = compound: COc1cc(Nc2ncc3c(n2)-c2ccc(Cl)cc2C(c2c(F)cccc2OC)=NC3)ccc1C(=O)O [alisertib]
# Summary of the method: as §1
# [5] = compound: COc1cc2nc(-c3cc(F)ccc3O)nc(N[C@@H]3CNC[C@H]3C(C)(C)O)c2cc1OC
# Summary of the method: as §1
# gefitinib = compound: COc1cc2ncnc(Nc3ccc(F)c(Cl)c3)c2cc1OCCCN1CCOCC1 [gefitinib]
# Summary of the method: as §1
# [6] = compound: COc1cccc2cc(-c3nc([C@H]4CC[C@H](C(=O)O)CC4)n4ncnc(N)c34)[nH]c12
# Summary of the method: as §1
# lapatinib = compound: CS(=O)(=O)CCNCc1ccc(-c2ccc3ncnc(Nc4ccc(OCc5cccc(F)c5)c(Cl)c4)c3c2)o1 [lapatinib]
# Summary of the method: as §1
# pictilisib = compound: CS(=O)(=O)N1CCN(Cc2cc3nc(-c4cccc5[nH]ncc45)nc(N4CCOCC4)c3s2)CC1 [pictilisib]
# Summary of the method: as §1
# Sequence of UniProt P29966 (P29966 whole entry, looked up): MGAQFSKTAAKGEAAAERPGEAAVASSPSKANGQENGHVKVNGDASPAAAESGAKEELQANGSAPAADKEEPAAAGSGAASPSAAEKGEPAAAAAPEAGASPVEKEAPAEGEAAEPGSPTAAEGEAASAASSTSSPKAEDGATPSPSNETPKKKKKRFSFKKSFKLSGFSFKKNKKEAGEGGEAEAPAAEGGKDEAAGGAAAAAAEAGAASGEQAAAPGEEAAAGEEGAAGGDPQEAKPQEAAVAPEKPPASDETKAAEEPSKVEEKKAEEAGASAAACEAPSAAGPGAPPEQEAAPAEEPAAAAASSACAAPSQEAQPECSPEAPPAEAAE
# Sequence of UniProt O95232 (O95232 whole entry, looked up): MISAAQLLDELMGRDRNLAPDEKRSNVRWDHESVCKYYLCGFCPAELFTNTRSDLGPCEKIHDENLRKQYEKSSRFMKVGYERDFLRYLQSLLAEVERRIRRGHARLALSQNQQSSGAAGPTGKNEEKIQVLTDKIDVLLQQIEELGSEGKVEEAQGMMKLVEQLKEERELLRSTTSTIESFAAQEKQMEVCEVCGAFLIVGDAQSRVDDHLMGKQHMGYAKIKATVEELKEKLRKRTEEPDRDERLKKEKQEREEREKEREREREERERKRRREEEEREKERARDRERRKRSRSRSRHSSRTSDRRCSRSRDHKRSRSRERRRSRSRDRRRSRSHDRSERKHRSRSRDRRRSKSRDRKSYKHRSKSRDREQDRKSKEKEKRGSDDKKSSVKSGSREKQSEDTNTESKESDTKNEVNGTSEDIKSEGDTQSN
# Sequence of UniProt Q4G0J3 (Q4G0J3 whole entry, looked up): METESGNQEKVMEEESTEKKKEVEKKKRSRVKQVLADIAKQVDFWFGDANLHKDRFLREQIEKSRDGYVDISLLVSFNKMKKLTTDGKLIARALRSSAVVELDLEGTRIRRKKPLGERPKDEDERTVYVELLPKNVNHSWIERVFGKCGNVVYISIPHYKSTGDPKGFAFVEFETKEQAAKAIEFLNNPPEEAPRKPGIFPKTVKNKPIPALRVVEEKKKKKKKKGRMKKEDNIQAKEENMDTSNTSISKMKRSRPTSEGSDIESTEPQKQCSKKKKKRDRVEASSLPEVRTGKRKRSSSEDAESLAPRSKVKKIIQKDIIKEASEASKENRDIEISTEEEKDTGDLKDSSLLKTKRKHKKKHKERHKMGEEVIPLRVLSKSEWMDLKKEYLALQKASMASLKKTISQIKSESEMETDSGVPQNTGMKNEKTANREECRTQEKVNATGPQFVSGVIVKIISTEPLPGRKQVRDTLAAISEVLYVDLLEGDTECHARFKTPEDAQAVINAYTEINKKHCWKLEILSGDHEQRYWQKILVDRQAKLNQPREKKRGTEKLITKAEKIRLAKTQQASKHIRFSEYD
# Sequence of UniProt P23276 (P23276 whole entry, looked up): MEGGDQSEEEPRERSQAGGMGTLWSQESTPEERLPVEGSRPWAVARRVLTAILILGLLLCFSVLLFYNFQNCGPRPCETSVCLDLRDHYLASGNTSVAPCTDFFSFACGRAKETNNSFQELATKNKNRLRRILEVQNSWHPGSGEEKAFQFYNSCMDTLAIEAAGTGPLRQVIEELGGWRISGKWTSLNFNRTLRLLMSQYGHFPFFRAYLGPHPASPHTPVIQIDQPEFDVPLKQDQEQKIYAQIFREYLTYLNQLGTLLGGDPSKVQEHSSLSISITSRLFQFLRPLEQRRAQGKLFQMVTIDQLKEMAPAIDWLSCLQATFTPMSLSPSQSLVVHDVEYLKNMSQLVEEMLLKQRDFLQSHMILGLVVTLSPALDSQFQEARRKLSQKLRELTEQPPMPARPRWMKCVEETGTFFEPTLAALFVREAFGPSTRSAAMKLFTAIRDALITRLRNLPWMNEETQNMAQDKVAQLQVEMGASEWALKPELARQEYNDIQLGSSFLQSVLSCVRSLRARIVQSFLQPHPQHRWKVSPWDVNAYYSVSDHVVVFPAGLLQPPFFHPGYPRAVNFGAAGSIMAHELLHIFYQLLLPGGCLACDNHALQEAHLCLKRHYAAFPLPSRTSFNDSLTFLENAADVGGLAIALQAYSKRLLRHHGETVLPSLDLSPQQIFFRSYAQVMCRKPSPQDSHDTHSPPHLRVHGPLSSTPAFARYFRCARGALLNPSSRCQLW
# Sequence of UniProt Q96AQ8 (Q96AQ8 whole entry, looked up): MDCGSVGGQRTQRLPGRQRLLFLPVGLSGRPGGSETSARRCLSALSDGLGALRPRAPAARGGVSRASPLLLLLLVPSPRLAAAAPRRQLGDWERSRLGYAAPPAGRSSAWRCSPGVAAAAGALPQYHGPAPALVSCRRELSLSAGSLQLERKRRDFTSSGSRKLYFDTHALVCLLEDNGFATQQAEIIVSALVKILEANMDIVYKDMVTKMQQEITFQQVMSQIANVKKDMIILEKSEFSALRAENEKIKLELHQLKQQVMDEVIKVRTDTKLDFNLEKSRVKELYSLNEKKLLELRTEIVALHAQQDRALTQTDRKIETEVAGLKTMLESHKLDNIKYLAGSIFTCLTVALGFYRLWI
# Sequence of UniProt P45984 (P45984 whole entry, looked up): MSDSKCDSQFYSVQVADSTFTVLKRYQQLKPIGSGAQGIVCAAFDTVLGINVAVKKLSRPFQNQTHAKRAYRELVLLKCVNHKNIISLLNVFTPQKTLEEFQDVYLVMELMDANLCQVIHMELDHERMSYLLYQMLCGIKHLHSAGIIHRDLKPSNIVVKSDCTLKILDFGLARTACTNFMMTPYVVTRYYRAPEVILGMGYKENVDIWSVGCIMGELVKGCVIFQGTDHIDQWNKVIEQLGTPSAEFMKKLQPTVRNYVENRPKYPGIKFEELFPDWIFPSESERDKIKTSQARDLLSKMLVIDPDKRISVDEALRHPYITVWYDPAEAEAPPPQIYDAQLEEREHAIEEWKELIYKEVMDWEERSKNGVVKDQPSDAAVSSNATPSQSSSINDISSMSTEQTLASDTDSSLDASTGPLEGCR
# Sequence of UniProt Q9NQG6 (Q9NQG6 whole entry, looked up): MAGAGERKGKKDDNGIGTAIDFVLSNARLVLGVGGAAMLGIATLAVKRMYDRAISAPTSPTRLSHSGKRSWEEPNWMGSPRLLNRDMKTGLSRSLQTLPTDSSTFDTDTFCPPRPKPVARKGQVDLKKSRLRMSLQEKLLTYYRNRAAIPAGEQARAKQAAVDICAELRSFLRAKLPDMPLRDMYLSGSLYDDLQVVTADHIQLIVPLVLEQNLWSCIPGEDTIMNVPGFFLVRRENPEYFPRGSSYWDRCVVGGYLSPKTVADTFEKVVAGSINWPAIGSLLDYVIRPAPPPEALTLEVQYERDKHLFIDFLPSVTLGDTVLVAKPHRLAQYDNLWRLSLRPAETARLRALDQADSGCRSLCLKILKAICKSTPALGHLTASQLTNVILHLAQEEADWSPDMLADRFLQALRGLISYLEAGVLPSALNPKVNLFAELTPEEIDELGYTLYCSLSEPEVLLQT
# Sequence of UniProt Q9Y496 (Q9Y496 whole entry, looked up): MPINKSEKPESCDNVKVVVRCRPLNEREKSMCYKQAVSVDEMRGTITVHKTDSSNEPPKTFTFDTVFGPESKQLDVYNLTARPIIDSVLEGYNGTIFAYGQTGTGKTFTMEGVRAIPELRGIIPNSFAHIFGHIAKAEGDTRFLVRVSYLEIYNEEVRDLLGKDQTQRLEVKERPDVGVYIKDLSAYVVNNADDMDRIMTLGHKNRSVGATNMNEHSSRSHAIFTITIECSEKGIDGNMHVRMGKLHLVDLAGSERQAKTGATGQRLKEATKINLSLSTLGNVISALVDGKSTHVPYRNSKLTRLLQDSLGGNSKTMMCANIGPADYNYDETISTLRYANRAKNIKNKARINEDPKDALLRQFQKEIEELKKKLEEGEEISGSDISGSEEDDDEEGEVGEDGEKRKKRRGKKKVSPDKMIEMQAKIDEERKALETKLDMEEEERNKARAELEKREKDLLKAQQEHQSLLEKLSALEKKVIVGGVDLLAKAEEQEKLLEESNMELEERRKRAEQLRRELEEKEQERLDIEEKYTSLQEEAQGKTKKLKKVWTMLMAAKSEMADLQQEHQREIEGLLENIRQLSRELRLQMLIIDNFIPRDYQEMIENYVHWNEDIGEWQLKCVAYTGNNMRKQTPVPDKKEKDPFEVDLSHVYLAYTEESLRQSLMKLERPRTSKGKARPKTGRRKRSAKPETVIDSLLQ
# Sequence of UniProt P20700 (P20700 whole entry, looked up): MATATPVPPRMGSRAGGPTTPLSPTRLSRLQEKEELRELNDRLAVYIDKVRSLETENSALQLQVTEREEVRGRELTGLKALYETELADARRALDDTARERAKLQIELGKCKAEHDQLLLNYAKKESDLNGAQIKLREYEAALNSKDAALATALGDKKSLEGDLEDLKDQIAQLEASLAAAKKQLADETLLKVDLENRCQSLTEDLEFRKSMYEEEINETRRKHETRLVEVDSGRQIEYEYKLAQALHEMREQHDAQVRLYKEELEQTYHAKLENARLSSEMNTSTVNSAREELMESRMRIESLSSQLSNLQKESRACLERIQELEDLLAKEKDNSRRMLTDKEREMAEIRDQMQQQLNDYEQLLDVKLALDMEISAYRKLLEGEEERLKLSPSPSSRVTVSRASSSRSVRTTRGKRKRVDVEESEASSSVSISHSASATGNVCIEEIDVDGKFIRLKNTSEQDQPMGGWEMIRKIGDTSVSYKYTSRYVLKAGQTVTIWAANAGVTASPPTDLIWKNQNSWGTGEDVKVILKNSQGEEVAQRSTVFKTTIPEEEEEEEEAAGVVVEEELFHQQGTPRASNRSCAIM
# Sequence of UniProt Q96A72 (Q96A72 whole entry, looked up): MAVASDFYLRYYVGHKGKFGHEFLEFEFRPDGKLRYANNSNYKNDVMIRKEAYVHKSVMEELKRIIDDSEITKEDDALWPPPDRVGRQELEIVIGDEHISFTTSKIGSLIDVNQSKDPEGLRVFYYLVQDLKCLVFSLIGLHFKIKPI
# Sequence of UniProt O14880 (O14880 whole entry, looked up): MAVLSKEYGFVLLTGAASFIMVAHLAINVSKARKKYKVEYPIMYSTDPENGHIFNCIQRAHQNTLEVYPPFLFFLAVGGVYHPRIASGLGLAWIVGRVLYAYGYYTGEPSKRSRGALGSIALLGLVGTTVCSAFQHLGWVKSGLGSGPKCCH
Target,log2 fold change (saracatinib),log2 fold change (sotrastaurin),log2 fold change (alvocidib),log2 fold change (Tubastatin A),log2 fold change [1],log2 fold change (defactinib),log2 fold change (rucaparib),log2 fold change [2],log2 fold change (encorafenib),log2 fold change [3],log2 fold change [4],log2 fold change (filanesib),log2 fold change (zotarolimus),log2 fold change (idasanutlin),log2 fold change (alisertib),log2 fold change [5],log2 fold change (gefitinib),log2 fold change [6],log2 fold change (lapatinib),log2 fold change (pictilisib)
MED25 isoform 3 (UniProt Q71SY5),-0.079,0.031,-0.102,-0.042,-0.014,-0.045,0.104,0.036,0.083,-0.111,-0.015,-0.018,0.136,0.004,0.048,-0.01,0.093,-0.285,-0.03,0.103
IGF2R (UniProt P11717),-0.015,0.004,-0.008,-0.004,0.061,-0.01,-0.027,-0.008,0.045,0.005,0.041,0.007,-0.014,-0.012,-0.058,-0.065,-0.003,0,0.015,0.002
MED16 (UniProt Q9Y2X0),-0.006,-0.044,-0.236,-0.098,0.074,-0.009,-0.004,0.043,-0.025,-0.052,-0.032,0.062,-0.029,0.144,-0.024,-0.063,0.016,0.005,0.064,0.011
MAPK9 (UniProt P45984),-0.118,0.046,0.002,-0.013,0.328 (active),0.003,-0.02,0,0.018,0.029,-0.004,-0.01,-0.022,-0.062,-0.072,0.043,0.009,0.001,-0.039,0.075
MAPK8 isoform 3 (UniProt P45983),-0.006,0.052,0.087,0.009,0.942 (active),-0.009,0.031,-0.07,0.029,-0.029,0.025,0.064,0.018,-0.08,0.007,0.234,-0.026,0.035,-0.045,0.287
LARP7 isoform 3 (UniProt Q4G0J3),0.015,-0.076,-0.234 (active),-0.002,-0.04,-0.328 (active),-0.164,0.003,0.034,-0.019,-0.258 (active),0.071,0.082,-0.019,-0.007,-0.165,0.001,0.042,0.082,-0.041
LUC7L3 (UniProt O95232),-0.003,0.013,-0.049,-0.007,-0.314 (active),-0.113,-0.008,-0.048,0.028,-0.003,0.106,0.083,0.003,0.031,-0.009,0.021,-0.04,0.011,0.045,0.011
MFN1 (UniProt Q8IWA4),-0.029,0.016,-0.076,0.025,-0.019,-0.074,-0.015,0.023,0.038,0,0.042,-0.182,0.06,0.034,0.262,-0.523 (active),0.017,0.03,0.002,0.024
IPO13 (UniProt O94829),0.111,-0.123,0.013,-0.03,0.001,-0.04,-0.016,-0.109,0.039,0.033,-0.017,-0.144,-0.039,-0.038,0.021,-0.024,-0.047,0.008,0.038,0.109
LARP4 isoform 4 (UniProt Q71RC2),-0.066,-0.051,0.031,0.041,0.047,-0.036,0.257,0.059,0.086,-0.014,0.005,0.111,-0.007,0.071,-0.045,-0.159,0.01,-0.125,0.054,-0.068
ILF2 (UniProt Q12905),0.039,0.041,0.325,-0.058,0.015,0.491 (active),0.19,0.04,0.028,0.012,0.086,0.101,-0.024,0.084,-0.146,0.068,-0.045,-0.08,0.101,-0.035
ITIH4 (UniProt Q14624),0.045,0.271,0.005,-0.003,-0.001,0.101,-0.142,-0.124,-0.001,-0.009,0.252,-0.174,-0.896 (active),0.184,-0.047,-0.146,-0.093,0.277,-0.034,-0.241
LARP4B (UniProt Q92615),-0.009,-0.083,0.004,-0.033,-0.025,-0.037,0.273,0.02,0.094,0.032,0.035,0.056,0.004,0.053,-0.054,-0.108,0.011,-0.06,0.081,-0.009
MAGOHB (UniProt Q96A72),-0.047,-0.009,0.03,0.014,-0.007,-0.003,-0.021,0.022,0.019,-0.071,-0.012,0.018,0.054,-0.027,0.011,0.144,0,0.024,-0.018,0.005
MGST3 (UniProt O14880),0.037,0.064,0.021,-0.01,-0.029,0.012,-0.027,-0.028,-0.033,0.053,-0.021,-0.035,-0.005,0.012,0.008,0.001,0.002,0.018,-0.009,0.004
ILKAP (UniProt Q9H0C8),-0.057,-0.087,-0.152,0.055,-0.021,-0.155,0.011,0.055,0.061,-0.078,0,-0.016,0.03,-0.06,-0.13,0.113,0.032,-0.056,-0.029,-0.035
MIEF1 (UniProt Q9NQG6),-0.016,-0.042,-0.031,-0.024,-0.002,0.014,-0.009,-0.088,0.023,-0.018,0.053,-0.18,0.006,-0.066,-0.033,-0.382 (active),0.051,0.001,0.004,-0.027
MCUR1 (UniProt Q96AQ8),-0.002,0.053,-0.035,0.014,0.014,-0.047,-0.038,0.014,-0.009,-0.028,-0.042,0.019,-0.002,-0.13,0.009,0.181,0.009,0.052,-0.009,0.087
MAIP1 (UniProt Q8WWC4),0.03,0.06,-0.058,0.028,0.002,-0.054,-0.039,-0.04,0.048,0.008,0.054,-0.12,-0.025,-0.033,-0.047,-0.088,-0.002,0.095,0.036,0.01
KIF3A (UniProt Q9Y496),-0.102,-0.073,-0.02,-0.031,0.085,0.013,0.292,0.037,0.003,0.005,0.219,-0.091,-0.004,0.056,-0.027,0.137,-0.129,0,-0.063,0.146
LSS (UniProt P48449),0.172,0.016,-0.066,0.103,-0.091,-0.015,0.595 (active),-0.001,0.118,0.074,0.205,0.026,-0.027,-0.116,0.121,0.16,0.126,-0.014,0.02,0.07
LMNB1 (UniProt P20700),0.029,-0.11,-0.173,-0.016,0.007,-0.166,-0.035,-0.095,0.016,0.032,-0.034,0.131,0.053,0.14,-0.075,-0.09,-0.002,0.064,0.087,0.005
KEL (UniProt P23276),0.09,-0.009,-0.044,0.004,-0.091,-0.038,0.006,-0.026,-0.061,0.03,-0.042,0.034,-0.043,0.055,0.177,-0.015,0.07,0.176,-0.078,0.194
MARCKS (UniProt P29966),0.019,0.077,-0.016,0.039,0.005,0.009,-0.02,-0.02,-0.014,0.002,0.108,0.004,0.001,0.062,0.006,-0.016,-0.003,0.069,0.019,-0.225
